Source: PubChem BioAssay (Pan Lab, Icahn School of Medicine at Mount Sinai)
ROC1-CUL1 inh – inhibitors of human ROC1-CUL1 ubiquitin ligase activity. in vitro K48 di-Ub FRET, acceptor:donor ratio, 45 min. inhibition, % at 10 µM. P62877+Q13616. AID 1347404. 140,000 tested, 0.6% active; in the data active = inhibition above about 25%
An asterisk follows results filed as active. Many of the other results were omitted from the sample, so hits are more common in it than they were.

SMILES | ROC1-CUL1 inh
COc1cc(C2SCC(=O)Nc3c2c(-c2ccccc2)nn3-c2ccccc2)cc(OC)c1OC (stereo unspecified) | -1.1
CCOC(=O)C1C(=N)OC(C)=C(C(=O)OCCOC)C12C(=O)Nc1ccccc12 (stereo unspecified) | 2.1
COc1ccc(C=C2C(=O)N(C)C(=O)N(C)C2=O)cc1 | -8.2
CCN(CC)c1ccc(/C=C2\C(=O)NC(=S)N(c3ccc(OC)cc3OC)C2=O)o1 | 2.0
Cc1ccsc1/C=C/c1nc2ccccc2c(=O)n1-c1cccc(C(F)(F)F)c1 | 7.2
CCC1(c2ccccc2)C(=O)NC(=O)N(CCN2CCOCC2)C1=O (stereo unspecified) | 1.3
CC(C)N1C(=O)/C(=C/C=C/c2ccco2)C(=O)N(Cc2ccco2)C1=O | -3.9
CCOc1ccc(N2C(=O)/C(=C/c3ccc(CN(CCC#N)S(C)(=O)=O)o3)C(=O)NC2=S)cc1 | 24.3
CCN(CC)c1ccc(/C=C2\C(=O)NC(=S)N(C)C2=O)o1 | -2.3
O=C1NC(=O)C(Br)(Br)C(=O)N1Cc1ccccc1 | 75.5*
Cc1c(Cl)cccc1N1C(=O)/C(=C/c2ccc(-c3ccc(C(=O)O)cc3)o2)C(=O)NC1=S | 51.8*
CC(C)(C)OC1CCC2(C)C(=CCC3C4CCC(=O)C4(C)CCC32)C1 (stereo unspecified) | -4.7
COc1ccc(/C=C2/C(=O)N(Cc3ccco3)C(=O)N(C(C)C)C2=O)cc1 | 102.5*
O=C1c2nonc2C(=O)c2nonc21 | -4.5
C#CCN1CCc2ccccc2CC1 | 0.7
COc1cc(C(c2c(C)[nH]n(-c3ccccc3)c2=O)c2c(C)[nH]n(-c3ccccc3)c2=O)cc(OC)c1OC | 62.2*
COc1ccc2c(c1)c(C(=O)NCc1ccccc1)c(C)n2Cc1ccccc1 | 0.2
N=C1C(Cl)C(=O)NC(=O)N1Cc1ccccc1 (stereo unspecified) | -4.3
Cc1cccc(N2C(=O)/C(=C/c3cc(C)n(-c4ccc(C(=O)O)c(Cl)c4)c3C)C(=O)NC2=S)c1C | 12.8
COc1cc(CN2CCN(C(=O)Cc3ccccc3)CC2)cc(OC)c1OC | 6.2
O=[N+]([O-])c1ccccc1SC1CC2C(c3ccc(F)cc3)Nc3c(Cl)cc(Cl)cc3C2C1Cl (stereo unspecified) | -2.9
CCN1CCN(Cc2nc3ccccc3c(=O)n2-c2ccc(F)cc2)CC1 | 1.1
O=C1NC(=S)N(c2ccc(Br)cc2)C(=O)/C1=C/c1ccc(-c2ccccc2C(=O)O)o1 | 82.7*
CCC12CN3CCN(CC(C3)C1=O)C2 | 5.6
CCCCN1C=CN2c3nc4cc(C)c(C)cc4n3C(C(=O)OC)=C(C(=O)OC)C12 (stereo unspecified) | 2.9
